# Measured values from PubChem BioAssay (EPA / NIEHS).
# The source made the active and inactive calls. Rule for the calls: active = hit-call score of the fitted dose curve at least 0.9, where 1 is the maximum; inactive = score below 0.9.
# What was measured:
# Details in all cases: mRNA level, 48 h; actives raise or lower the signal
# [1] = read-out: Protein phosphatase 2A (PPP2R4), PTPA (gene 5524); test: LTEA_HepaRG_PPP2R4: Life Technologies and Expression Analysis (LTEA) Assay for Protein phosphatase 2A (PPP2R4) using HepaRG (AID 2283522)
# Outline: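 Readout is PPP2R4 transcript level by microfluidic qRT-PCR after 48 h chemical treatment of human HepaRG liver cells. Concentrations spanned 100 uM downward in half-log steps; gain or loss of signal was fitted relative to DMSO.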
# [2] = read-out: Phosphatase and tensin (PTEN), PTEN (gene 5728); test: LTEA_HepaRG_PTEN: Life Technologies and Expression Analysis (LTEA) Assay for Phosphatase and tensin (PTEN) using HepaRG (AID 2283523)
# Outline: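 HepaRG cells, 48 h after plating, exposed in duplicate for 48 h in serum-free induction medium to 8 half-log concentrations up to 100 uM (0.5% DMSO). PTEN mRNA by qRT-PCR, normalized to ACTB, GAPDH, POLR2A; bidirectional fit versus DMSO.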
# [3] = read-out: solute carrier (SLC22A1), SLC22A1 (gene 6580); test: LTEA_HepaRG_SLC22A1: Life Technologies and Expression Analysis (LTEA) Assay for solute carrier (SLC22A1) using HepaRG (AID 2283524)
# Outline: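 Differentiated human HepaRG cells in serum-free induction medium, exposed 48 h in duplicate to 8-point half-log series from 100 µM top in 0.5% DMSO. SLC22A1 mRNA by TaqMan qRT-PCR normalized to ACTB, GAPDH, POLR2A; bidirectional fit versus DMSO.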
# [4] = read-out: Pyruvate Dehydrogenase Kinase 4 (PDK4), PDK4 (gene 5166); test: LTEA_HepaRG_PDK4: Life Technologies and Expression Analysis (LTEA) Assay for Pyruvate Dehydrogenase Kinase 4 (PDK4) using HepaRG (AID 2283525)
# Outline: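 HepaRG cells plated 48 h, then switched to serum-free induction medium and exposed in duplicate for 48 h to 8 half-log concentrations from 100 uM in 0.5% DMSO. PDK4 mRNA measured by qRT-PCR, normalized to ACTB, GAPDH and POLR2A; bidirectional fit versus DMSO.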
# [5] = read-out: NAD(P)H dehydrogenase [quinone] 1 (NQO1), NQO1 (gene 1728); test: LTEA_HepaRG_NQO1: Life Technologies and Expression Analysis (LTEA) Assay for NAD(P)H dehydrogenase [quinone] 1 (NQO1) using HepaRG (AID 2283526)
# Outline: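 HepaRG, 48 h post-plating → serum-free induction medium → test chemical 48 h (duplicate, 100 uM top, half-log x8, 0.5% DMSO) → RNA isolation → qRT-PCR, ACTB/GAPDH/POLR2A normalization; bidirectional curve fit vs DMSO baseline.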
# [6] = read-out: Nuclear factor erythroid 2-related factor 2 (Homo sapiens) (UniProt Q16236); test: LTEA_HepaRG_NFE2L2: Life Technologies and Expression Analysis (LTEA) Assay for Nuclear factor erythroid 2-related factor 2 (NFE2L2) Transcription Factor using HepaRG (AID 2283527);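 for outcome: TaqMan qRT-PCR transcript level normalised to ACTB GAPDH and POLR2A housekeeping genes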
# Outline: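 Differentiated human HepaRG cells, serum-free induction medium, exposed 48 h in duplicate to eight half-log concentrations up to 100 uM in 0.5% DMSO. NFE2L2 mRNA by Fluidigm TaqMan qRT-PCR, normalised to ACTB, GAPDH, POLR2A; bidirectional change versus DMSO.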
# [7] = read-out: succinate dehydrogenase complex iron sulfur subunit B (SDHB), SDHB (gene 6390); test: LTEA_HepaRG_SDHB: Life Technologies and Expression Analysis (LTEA) Assay for succinate dehydrogenase complex iron sulfur subunit B (SDHB) using HepaRG (AID 2283528)
# Outline: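 Readout is SDHB transcript level by qRT-PCR, normalised to three housekeeping genes and fitted bidirectionally against 0.5% DMSO vehicle. Human HepaRG cells were treated for 48 h at up to 100 uM.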
# [8] = read-out: Signal transducer and activator of transcription 3 (Homo sapiens) (UniProt P40763); test: LTEA_HepaRG_STAT3: Life Technologies and Expression Analysis (LTEA) Assay for Signal transducer and activator of transcription (STAT3) using HepaRG (AID 2283529)
# Outline: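 Differentiated HepaRG cells, serum-free induction medium, dosed 48 h in duplicate, 8 half-log concentrations from 100 uM in 0.5% DMSO. STAT3 mRNA by qRT-PCR, normalised to ACTB, GAPDH, POLR2A; bidirectional fit versus DMSO.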
# [9] = read-out: solute carrier (SLCO1B1), SLCO1B1 (gene 10599); test: LTEA_HepaRG_SLCO1B1: Life Technologies and Expression Analysis (LTEA) Assay for solute carrier (SLCO1B1) using HepaRG (AID 2283530)
# Outline: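 HepaRG, serum-free induction medium, 48 h dosing, 8-pt half-log from 100 uM, 0.5% DMSO vehicle, duplicates. Readout: SLCO1B1 mRNA, qRT-PCR, ACTB/GAPDH/POLR2A normalization; up or down fit vs DMSO.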
# [10] = read-out: sulfotransferase 2A1 (SULT2A1), SULT2A1 (gene 6822); test: LTEA_HepaRG_SULT2A1: Life Technologies and Expression Analysis (LTEA) Assay for sulfotransferase 2A1 (SULT2A1) using HepaRG (AID 2283531)
# Outline: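 Transcript levels of SULT2A1, quantified by qRT-PCR and normalized to three housekeeping genes, serve as the readout. Human HepaRG cultures receive test chemicals for 48 h at up to 100 uM in half-log steps, with 0.5% DMSO vehicle.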
# Sequence of Nuclear factor erythroid 2-related factor 2 (Homo sapiens) (Q16236 whole entry, looked up): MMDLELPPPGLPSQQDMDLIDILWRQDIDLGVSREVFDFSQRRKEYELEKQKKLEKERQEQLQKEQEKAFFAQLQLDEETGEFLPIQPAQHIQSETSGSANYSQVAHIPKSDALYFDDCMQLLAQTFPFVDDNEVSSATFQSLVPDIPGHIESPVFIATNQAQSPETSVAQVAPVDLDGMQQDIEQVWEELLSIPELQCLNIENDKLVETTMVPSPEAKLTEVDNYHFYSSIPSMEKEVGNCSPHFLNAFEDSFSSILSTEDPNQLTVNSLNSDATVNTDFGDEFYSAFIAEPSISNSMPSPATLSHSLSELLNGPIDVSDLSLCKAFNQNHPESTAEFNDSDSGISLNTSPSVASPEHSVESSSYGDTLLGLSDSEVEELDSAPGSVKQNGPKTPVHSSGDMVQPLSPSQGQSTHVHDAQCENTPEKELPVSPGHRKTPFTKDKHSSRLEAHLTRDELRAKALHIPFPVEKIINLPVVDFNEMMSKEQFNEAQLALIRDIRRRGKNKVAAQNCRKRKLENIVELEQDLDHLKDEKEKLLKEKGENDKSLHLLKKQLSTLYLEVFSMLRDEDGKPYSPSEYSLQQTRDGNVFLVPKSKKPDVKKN
# Sequence of Signal transducer and activator of transcription 3 (Homo sapiens) (P40763 whole entry, looked up): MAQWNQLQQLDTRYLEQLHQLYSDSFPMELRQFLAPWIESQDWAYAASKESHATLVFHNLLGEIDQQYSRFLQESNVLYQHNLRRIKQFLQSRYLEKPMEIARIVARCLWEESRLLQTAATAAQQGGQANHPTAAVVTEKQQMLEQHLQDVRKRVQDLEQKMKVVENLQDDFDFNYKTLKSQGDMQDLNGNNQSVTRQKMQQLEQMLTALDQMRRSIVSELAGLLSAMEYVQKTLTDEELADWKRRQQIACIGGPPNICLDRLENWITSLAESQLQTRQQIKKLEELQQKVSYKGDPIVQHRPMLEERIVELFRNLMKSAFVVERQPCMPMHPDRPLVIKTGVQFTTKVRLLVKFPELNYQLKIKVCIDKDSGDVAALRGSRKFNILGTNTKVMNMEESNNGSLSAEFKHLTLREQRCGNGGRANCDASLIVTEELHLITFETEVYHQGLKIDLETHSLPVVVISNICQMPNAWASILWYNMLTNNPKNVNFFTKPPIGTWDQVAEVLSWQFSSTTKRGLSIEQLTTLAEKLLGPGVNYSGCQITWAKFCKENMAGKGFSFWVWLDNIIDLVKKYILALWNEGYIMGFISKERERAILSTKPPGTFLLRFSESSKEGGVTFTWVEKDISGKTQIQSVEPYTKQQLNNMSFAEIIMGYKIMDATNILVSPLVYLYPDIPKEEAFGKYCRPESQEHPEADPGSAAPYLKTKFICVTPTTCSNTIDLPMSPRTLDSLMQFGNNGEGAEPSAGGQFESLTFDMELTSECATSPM
Compound,outcome [1],outcome [2],outcome [3],outcome [4],outcome [5],outcome [6],outcome [7],outcome [8],outcome [9],outcome [10],AC50 [1],AC50 [3],AC50 [4],AC50 [2],AC50 [7],AC50 [9],AC50 [10],AC50 [8],AC50 [6]
Oc1ccc2ccc3cccc4ccc1c2c34,inactive,inactive,inactive,inactive,inactive,inactive,inactive,inactive,inactive,inactive,,,,,,,,,
COC(=O)Nc1nc2ccccc2[nH]1,inactive,inactive,inactive,inactive,inactive,inactive,inactive,inactive,inactive,inactive,,,,,,,,,
C[N+](C)(C)CC1CO1 (stereo unspecified),inactive,inactive,inactive,inactive,inactive,inactive,inactive,inactive,inactive,inactive,,,,,,,,,
C1=Cc2cccc3cccc1c23,inactive,inactive,inactive,inactive,inactive,inactive,inactive,inactive,inactive,inactive,,,,,,,,,
Cc1ccc(N)c(N)c1,inactive,inactive,inactive,inactive,inactive,inactive,inactive,inactive,inactive,inactive,,,,,,,,,
O=P(OCCCl)(OCCCl)OCCCl,,inactive,inactive,inactive,inactive,inactive,inactive,inactive,inactive,inactive,50 µM (active),,,,,,,,
Nc1ccc(Oc2ccc(N)cc2)cc1,inactive,inactive,inactive,inactive,inactive,inactive,inactive,inactive,inactive,inactive,,,,,,,,,
c1ccc2c(c1)oc1ccccc12,inactive,inactive,inactive,inactive,inactive,inactive,inactive,inactive,inactive,inactive,,,,,,,,,
CN(C)c1ccc(C(=O)c2ccc(N(C)C)cc2)cc1,inactive,inactive,,,inactive,inactive,inactive,inactive,inactive,inactive,,50 µM (active),25.8 µM (active),,,,,,
Nc1ccc(N=Nc2ccccc2)cc1,,,,,inactive,inactive,,inactive,,,21.1 µM (active),13.6 µM (active),13.4 µM (active),25 µM (active),18.8 µM (active),11.4 µM (active),22.4 µM (active),,
CCC(C)c1ccc(O)cc1 (stereo unspecified),inactive,inactive,inactive,inactive,inactive,inactive,inactive,,inactive,inactive,,,,,,,,0.361 µM (active),
OCCCBr,inactive,inactive,inactive,inactive,inactive,inactive,inactive,inactive,inactive,inactive,,,,,,,,,
O=C(N[C@H](c1ccccc1)[C@@H]1CN2CCC1CC2)c1c(Cl)ccc(C(F)(F)F)c1Cl,,,,inactive,inactive,,inactive,,,,75.3 µM (active),72.1 µM (active),,77.8 µM (active),,73.9 µM (active),73.2 µM (active),83.3 µM (active),
[Cl-].[Cl-].[Hg+2],inactive,inactive,inactive,inactive,inactive,,inactive,inactive,inactive,inactive,,,,,,,,,
c1ccc(NNc2ccccc2)cc1,inactive,inactive,inactive,inactive,inactive,inactive,inactive,inactive,inactive,inactive,,,,,,,,,
N#CC(Br)Br,inactive,inactive,inactive,inactive,inactive,,inactive,inactive,inactive,,,,,,,,,,
Clc1ccc(Cl)c(Cl)c1,inactive,inactive,,inactive,inactive,inactive,inactive,inactive,inactive,,,20 µM (active),,,,,83.5 µM (active),,
CCOc1cccc(C2(N3CCN(c4ccccc4)CC3)CCC(C)CC2)c1 (stereo unspecified),inactive,inactive,inactive,inactive,inactive,inactive,inactive,inactive,inactive,inactive,,,,,,,,,
CC(C)N(Cc1ccccc1)C(=O)C(C)(C)C,inactive,inactive,inactive,inactive,inactive,inactive,inactive,inactive,inactive,inactive,,,,,,,,,
CCN(CC)CCO,inactive,inactive,inactive,inactive,inactive,inactive,inactive,inactive,inactive,inactive,,,,,,,,,
COc1cc(C=O)cc2c1[C@H](COC(N)=O)[C@]1(OC(C)=O)ON2C[C@H]2[C@@H]1N2C(C)=O,inactive,,,,inactive,,,inactive,,inactive,,0.58 µM (active),95.3 µM (active),29.9 µM (active),93.4 µM (active),0.733 µM (active),,,93.1 µM (active)
